Compounds with a hit are over-represented: about 3.6% of the library has one in this group of screens.
mHTT-CaM PPI inh: mHTT-calmodulin interaction abrogation; P42858; AlphaScreen His-mHTT/GST-CaM binding, luminescence; inhibition, % at 15 µM; 3.6% of 190,000 active
Pf apPOL inh: Pf-apPOL DNA polymerase inhibition. Recombinant Pf-apPOL, molecular beacon fluorescence, 1.5 h. inhibition, % at 10 µM. 0.25% of 210,000 active
Large screens that a line does not name were inactive; ! = not active in a repeat. No stated cut-off is given here; in the data, active means inhibition above about 50%; inactive means the rest.

Cc1cc(N2C(=O)C3C4c5ccccc5C(c5ccccc54)C3C2=O)no1 (configuration not stated)	none
O=C(C1CCCC1)N1CCCC(c2ccnc(-c3cccc(F)c3)n2)C1 (configuration not stated)	none
NNc1nc(-c2ccccc2)cs1	mHTT-CaM PPI inh 58
CN(C)c1ccc(-c2nc3sc4c(c3c(=O)[nH]2)CCCC4)cc1	none
CC(C)(C)N=C1Nc2ncccc2NC12CCCN(C(=O)c1cc(-c3cccs3)[nH]n1)C2 (configuration not stated)	none
CCCSc1nnc2c(n1)OC(c1ccco1)Nc1ccc(Br)cc1-2 (configuration not stated)	mHTT-CaM PPI inh 53
CCOC(=O)N1CCC2(CC1)N=C(c1ccccc1)CC(c1cc(Cl)ccc1O)N2 (configuration not stated)	none
COc1ccc(O)c(C2=Nc3ccccc3N=C(c3ccc([N+](=O)[O-])cc3)C2)c1	none
O=C(O)CCN(CC(=O)O)C(=O)c1ccccc1	none
O=C(Cn1c2ccccc2c(=O)c2cc([N+](=O)[O-])ccc21)Nc1cccnc1Cl	none
CCCc1oc2cc(OCC(=O)OC)c(CC)cc2c(=O)c1-c1ccc2c(c1)OCCCO2	none
O=C(c1ccc(-c2cccnc2)nc1)N1CCN(c2ccccc2)CC1	none
CC(=O)c1ccc(-c2c([C@H]3[C@@H]4C=CCC[C@@]4(C)C(=O)N3Cc3ccccc3)ccc3ccccc23)cc1	mHTT-CaM PPI inh 101
COc1nn(C)cc1C(=O)Nc1ccc2c(c1)C(=O)N1CCCCC1CCO2 (configuration not stated)	none
N#CC1=C2NC(=O)c3c(sc4c3CCCCC4)N2C2=C(C(=O)CCC2)C1c1cccnc1 (configuration not stated)	none
O=C1C[C@H]2C=CCc3cccc(c32)CN1Cc1ccc(Cl)cc1	none
O=C(Nc1cnc(N2CCCCC2)nc1)c1ccc(Br)o1	none
COc1ccc(C2=CC(c3cc(OC)c(OC)c(OC)c3)n3ncnc3N2)cc1 (configuration not stated)	none
CCCCc1nnc2n1N=C(c1ccc(Cl)cc1)CS2	none
CC(=O)Oc1ccc2c(c1)OC(=Cc1cc(Cl)cc3c1OCOC3)C2=O	none
COc1ccc(C=C2c3cc([N+](=O)[O-])cc([N+](=O)[O-])c3-c3c2cc([N+](=O)[O-])cc3[N+](=O)[O-])cc1	mHTT-CaM PPI inh 100
COc1cccc(C2CN(C(=O)C(C)C)CC2C(=O)N2CCOCC2)c1 (configuration not stated)	none
CC1CCN(C(=O)c2ccc3c(c2)CC(=O)N3Cc2ccc(F)cc2)CC1	none
Nc1nc(NC(=O)C(Cl)(Cl)Cl)nn1-c1ccccc1	mHTT-CaM PPI inh 85
Cc1nc(-c2cnccn2)nc2c1CCC(=O)N2Cc1ccccn1	mHTT-CaM PPI inh 99
CCCN1CCN(c2ncc3c(n2)CCN(Cc2cccc(OC)c2)C3)CC1	none
CC1=C(C(=O)N2CCN(C(=O)c3ccco3)CC2)C2(CCCCC2)OC1=O	none
Cc1ccc(S(=O)(=O)N2CCC(=O)N([C@H](COCc3cccc(C)c3)Cc3ccccc3)CC2)cc1	none
CC(C)C[C@@H](COCc1cccc(Cl)c1)N1CCN(C(=O)c2cccc(C(F)(F)F)c2)CCC1=O	mHTT-CaM PPI inh 87!
O=C1CCC(=O)N1c1ccc(S(=O)(=O)Nc2cccc([N+](=O)[O-])c2)cc1	none
O=C1CC(c2ccccc2)Sc2ccccc2N1Cc1ccccc1 (configuration not stated)	mHTT-CaM PPI inh 80
CCCN1CCN(C(=O)CCC2CCCN(c3cc(NCC)ncn3)C2)CC1 (configuration not stated)	none
COc1ccc(/C=C2\SC(=N)N(c3ccc4c(c3)OCO4)C2=O)cc1OC	none
Cc1cccc(C2=NN(c3ccccc3)[C@H](CO)[C@H]2c2ccc(F)cc2)c1	mHTT-CaM PPI inh 81
Cc1cc(C)nc(NC(=NS(=O)(=O)Cc2ccccc2)Nc2ccccc2)n1	none
O=C(COc1ccccc1)NC(c1ccc([N+](=O)[O-])cc1)c1cc(Cl)c2cccnc2c1O (configuration not stated)	none
O=C(c1ccncc1)N1CCCn2nc(-c3ccc(Cl)cc3)cc2C1	none
COc1ccc(C(=O)C=Cc2ccc(OC)c(OC)c2)c(O)c1	mHTT-CaM PPI inh 50
Cn1c2c(c3ccccc31)CN(C(=O)c1cccs1)CC2	mHTT-CaM PPI inh 100
COCCn1cc2c3c(cccc31)CN(C(=O)Nc1cccc(Cl)c1C)CC2	none
Cc1cc(C)c(-c2[nH]ncc2-c2nc3ccccc3s2)c(O)c1	mHTT-CaM PPI inh 86
CC(C)CC(=O)NC(c1ccccc1)c1ccc2cccnc2c1O (configuration not stated)	mHTT-CaM PPI inh 100
COc1cc(-c2noc(C)c2C#Cc2ccc(N)cc2)cc(OC)c1OC	none
COc1ccc(NCC(=O)N2CCc3ccccc32)c(OC)c1	none
